Reference: PubChem BioAssay AID651597 (National Center for Advancing Translational Sciences (NCATS), 2012)
Among all 1,100 compounds or so, about 390 (35%) were called active. About 30% were inconclusive and are not listed. Calls follow the shape of the dose curve; as a rule, active = well fitted inhibition curve with a large enough effect; inconclusive = small, poorly fitted or top-dose-only effect; inactive = flat fitted curve, though single readings scatter. This is one part of the list.

target: Luciferin 4-monooxygenase (Photinus pyralis) (UniProt P08659); experiment: qHTS of Nrf2 Activators: Hit Validation in Secondary FLuc Assay; conditions: firefly luciferase inhibition counter-screen, luminescence; series mostly up to 57.5 µM; also: nearly all actives have a fitted effect of over 65% in size
Method in brief: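 Counter-screen on purified firefly luciferase with ATP and D-luciferin at Km concentrations; compounds flagged if they inhibit the enzyme, indicating possible reporter stabilization rather than ARE activation.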
Potency is read from the fitted curve at half-maximal effect.

| Structure (SMILES) | Potency |
| --- | --- |
| Cc1ccc(S(=O)(=O)c2nc(S(C)(=O)=O)sc2N2CCC3(CC2)OCCO3)cc1 | inactive |
| O=S1(=O)C=C(Sc2nc3cc(Cl)ccc3o2)c2ccccc21 | 0.849 µM (active) |
| NC(=O)c1cc2c3ccccc3ccn2c1-c1ccccc1 | 13.5 µM (active) |
| O=[N+]([O-])c1cccc(-c2nc(-c3ccccn3)no2)c1 | 1.9 µM (active) |
| O=[N+]([O-])c1cncc([N+](=O)[O-])c1Nc1cccc(O)c1 | inactive |
| Cc1nc(C)c(C(=O)N/N=C/c2ccco2)s1 | inactive |
| Clc1ccc2c(NCc3ccccn3)ncnc2c1 | inactive |
| Cn1ccsc1=NC(=O)c1ccc([N+](=O)[O-])o1 | inactive |
| O=C(CSc1nccc(-c2cccs2)n1)Nc1cccc(Cl)c1Cl | inactive |
| O=C(CSc1nnc(-c2ccco2)c(-c2ccco2)n1)c1ccccc1 | 2.69 µM (active) |
| CCc1nc(Nc2cccc(F)c2)c2oc3ccccc3c2n1 | inactive |
| CS(=O)(=O)N1CCN(c2ccccc2NC(=O)c2ccc([N+](=O)[O-])o2)CC1 | inactive |
| O=C(/C=C/Nc1ccc(F)cc1)c1cccs1 | 0.19 µM (active) |
| CC(C)Nc1ccc(-c2nc(-c3ccco3)no2)cc1[N+](=O)[O-] | 0.213 µM (active) |
| Cc1ccc(C(=O)N/N=C/c2ccc(-c3ccc(Br)cc3[N+](=O)[O-])o2)o1 | 3.79 µM (active) |
| O=C(CN1CCN(Cc2ccccc2)CC1)N/N=C\C=C/c1ccco1 | inactive |
| CNc1ccc(Br)cc(C(=O)/C=C/c2cccc(Cl)c2Cl)c1=O | 4.78 µM (active) |
| COC(=O)c1ccc2nc(-c3cccc(Cl)c3)c(Cc3ccccc3OC)n2c1 | 15.1 µM (active) |
| Oc1ccc(Cl)cc1/C=C/c1ccc2cccc(O)c2n1 | 9.53 µM (active) |
| O=C(/C=C/c1ccccc1)Nc1ncn[nH]1 | 10.7 µM (active) |
| COc1ccc2oc3cc(Cl)ccc3c(=O)c2c1 | 1.69 µM (active) |
| FC(F)(F)c1cc(-c2cccs2)nc(-n2cc(Br)cn2)n1 | inactive |

| Structure (SMILES) | Potency |
| --- | --- |
| O=C(Nc1cc(Cl)ccc1-n1cncn1)c1ccco1 | inactive |
| O=C1/C(=C\c2ccco2)NC(=S)N1c1ccccc1 | 8.49 µM (active) |
| Nc1c(C(=O)C2CC2)sc2nc(-c3cccs3)cc(C(F)(F)F)c12 | inactive |
| O=C(/C=C/c1ccc(-c2ccccc2[N+](=O)[O-])o1)c1ccc(Br)cc1 | 6.01 µM (active) |
| COc1cc(OC)c(OC)cc1/C=C1/Cc2ccccc2C1=O | inactive |
| Cc1cccc(C)c1OCC(=O)N/N=C/C=C/c1ccco1 | inactive |
| O=C(Nc1ccc(N2CCN(C(=O)c3ccc(Cl)cc3)CC2)cc1)c1ccc([N+](=O)[O-])o1 | inactive |
| c1coc(-c2cnc3ccccc3n2)c1 | 2.69 µM (active) |
| CC1CN(C(=O)/C=C/c2ccc([N+](=O)[O-])s2)CC(C)O1 (stereo not given) | inactive |
| N#C/C(=C\c1ccccc1)c1ccccn1 | 9.53 µM (active) |
| Oc1[nH]c2ccccc2c1N=NC(=S)N1CCOCC1 | 9.53 µM (active) |
| O=C1Nc2cccnc2N(C(=O)CCl)c2ccccc21 | inactive |
| N/C(=N\OC(=O)c1cc(Cl)ccc1Cl)c1ccncc1 | 15.1 µM (active) |
| Fc1cccc2sc(Nc3nc4ccccc4s3)nc12 | 2.13 µM (active) |
| O=C1S/C(=C\C=C\c2ccco2)C(=O)N1c1ccc(O)cc1 | 9.53 µM (active) |
| Clc1ccc(-c2nnc(-c3cccc4ccccc34)o2)cc1 | 1.35 µM (active) |
| CC(C)(C)OC(=O)NCCC(=O)N/N=C/c1cccc2cccnc12 | inactive |
| Cc1ccc(-c2cc(-c3cccc(F)c3)n[nH]2)c(O)c1 | 1.2 µM (active) |
| CCOC(=O)c1ccccc1N/C=C/C(=O)c1ccccc1 | 10.7 µM (active) |
| O=C(CNC(=S)NC(=O)c1ccccc1Br)c1ccccc1 | inactive |
| CC(=O)Nc1ccc(O)c(-c2nc3ccccc3s2)c1 | 2.13 µM (active) |
| Cc1c(C(=O)NCc2ccco2)oc2c(Cl)cccc12 | inactive |

| Structure (SMILES) | Potency |
| --- | --- |
| COc1ccc(Cl)cc1C(=O)O/N=C(\N)c1ccccn1 | 10.7 µM (active) |
| O=C(NC(=S)Nc1cc(C(F)(F)F)ccc1Cl)c1ccccc1 | inactive |
| O=c1c2ccccc2oc2ccc(-c3ccc4cc[nH]c4c3)cc12 | 0.135 µM (active) |
| O=C(Nc1nccs1)c1cc(-c2ccco2)nc2ccccc12 | 6.01 µM (active) |
| Cc1ccc2cccc(NC(=S)NC(=O)c3ccccc3)c2n1 | 6.01 µM (active) |
| c1coc(CSc2ncnc3c2oc2ccccc23)c1 | 5.36 µM (active) |
| Cc1cccc(-c2n[nH]c(=S)n2/N=C/C=C/c2ccco2)c1 | 10.7 µM (active) |
| c1ccc(CNc2nc(NCc3ccco3)nc(N3CCOCC3)n2)cc1 | inactive |
| C#CCSc1nc(-c2cccs2)ccc1C#N | inactive |
| C/C(=N\Nc1ccc2nncn2n1)c1ccc(Cl)s1 | inactive |
| O=C1N/C(=N\N=C\c2ccco2)SC1Cc1ccc(F)cc1 (stereo not given) | inactive |
| Cc1cc(NC(=S)NC(=O)c2ccco2)c2ccccc2n1 | inactive |
| NC(=O)c1nc(Nc2ccccc2)sc1NC(=O)c1ccccc1Br | inactive |
| O=C(COC(=O)/C=C/c1ccco1)NCc1ccccc1Cl | inactive |
| COc1cccc(NC(=O)c2cc(Cl)nnc2Cl)c1 | inactive |
| CC1Oc2ccccc2OC1C(=O)Nc1ccccn1 (stereo not given) | inactive |
| COc1ccc(Cl)cc1NC(=O)CSc1c2c(nc3ccccc13)CCC2 | inactive |
| COc1ccccc1C(=O)O/N=C(\N)c1ccc(Cl)cc1 | 3.38 µM (active) |
| CSc1nsc(SC)c1C(=O)Nc1ccc(Cl)cc1 | inactive |
| O=C1c2cccc3cccc(c23)C(=O)N1Cc1ccco1 | inactive |
| O=C1C(Cl)=C(N2CCN(c3ccccc3[N+](=O)[O-])CC2)C(=O)c2ccccc21 | 1.2 µM (active) |
| COc1cc(OC)c(NC(=O)c2ccco2)cc1Cl | inactive |

| Structure (SMILES) | Potency |
| --- | --- |
| COCCNc1ccc(-c2nc(-c3ccco3)no2)cc1[N+](=O)[O-] | 0.478 µM (active) |
| c1ccc(Cn2ncc3c(NCc4ccco4)ncnc32)cc1 | inactive |
| Cc1cc(C(=O)Nc2cc(Br)ccc2O)on1 | inactive |
| O=C1C(=C2CCc3ccccc32)Cc2ccccc21 | 0.301 µM (active) |
| O=c1nc2c(-c3ccccc3F)n[nH]n2c2ccccc12 | 7.57 µM (active) |
| Cc1ccc(Cl)c2sc(NC(=O)C3CC3)nc12 | inactive |
| Cc1ccc(C(=O)/C=C/c2ccc(-c3ccccc3[N+](=O)[O-])o2)cc1 | 2.69 µM (active) |
| C/C(=N\Nc1ccccn1)c1ccc(Br)s1 | 12 µM (active) |
| c1ccc(CSc2nccc(-c3ccco3)n2)cc1 | 12 µM (active) |
| O=C(Nc1ccccc1)c1nc[nH]c1C(=O)Nc1ccccc1F | inactive |
| O=C(Oc1ccccc1/C=C\C(=O)c1cc2ccccc2o1)c1ccccc1 | 1.07 µM (active) |
| CC(C)N(C(=O)COC(=O)c1ccccc1C(=O)c1ccc(Cl)c([N+](=O)[O-])c1)C(C)C | inactive |
| O=C(COCc1cc(-c2cccs2)on1)Nc1cc(Cl)ccc1O | inactive |
| Clc1ccc(C=Cc2ccccn2)cc1 | 0.379 µM (active) |
| O=C(OCC(=O)N1CCCC1)c1cc([N+](=O)[O-])ccc1Cl | inactive |
| Cc1csc(NC(=O)/C=C/c2ccco2)n1 | 3.01 µM (active) |
| Cn1c(=O)c(C(=O)NNC(=O)c2ccccc2F)c(O)c2ccccc21 | inactive |
| COc1ccc(NC(=O)c2cc(-c3ccco3)on2)c(OC)c1 | inactive |
| Cc1cc(=O)n2nc(-c3ccccc3)sc2c1C#N | 23.9 µM (active) |
| Cc1cc(C)c(C#N)c(SCC(=O)c2cccs2)n1 | 12 µM (active) |
| O=C1CC(C(=O)Nc2ccc(Br)cc2)S/C(=N\N=C\c2ccco2)N1 (stereo not given) | inactive |
| CC(=NNC(=O)CSc1nc2ccccc2o1)c1ccco1 | inactive |

| Structure (SMILES) | Potency |
| --- | --- |
| Cc1ccc(Nc2nc(C(N)=O)c(NC(=O)c3ccccc3Br)s2)cc1 | 13.5 µM (active) |
| O=[N+]([O-])c1ccccc1N/N=C/c1c[nH]c2ccccc12 | 0.601 µM (active) |
| CC(OC(=O)/C=C/c1ccc2ccccc2n1)C(=O)Nc1ccc(S(N)(=O)=O)cc1 (stereo not given) | inactive |
| Cc1n[nH]c(=S)n1/N=C/c1ccc(-c2ccccc2[N+](=O)[O-])o1 | 9.53 µM (active) |
| O=c1c(Cl)c(N/N=C/c2ccc(Cl)cc2)cnn1-c1ccccc1 | 19 µM (active) |
| O=C(O)c1ccc(-n2ncc(Cl)c(Cl)c2=O)cc1 | inactive |
| CCC(CC)c1nnc(NC(=O)/C=C/c2ccco2)s1 | inactive |
| CCc1c(C)sc(NC(=O)c2ccco2)c1C#N | 12 µM (active) |
| COc1ccc(NC(=O)CSc2ccc(-c3ccco3)nn2)cc1OC | 15.1 µM (active) |
| Nc1c(C(=O)c2cccs2)oc2ccccc12 | 9.53 µM (active) |
| CSc1ccccc1NC(=O)c1cc(-c2cccs2)on1 | 3.38 µM (active) |
| C=CCc1cccc(C=Nc2cc(Br)ccc2O)c1O | inactive |
| COc1cc(Cl)cc(/C=C/c2ccc3cccc(O)c3n2)c1OC | 9.53 µM (active) |
| O=[N+]([O-])c1cccc(C=NN=Cc2ccccc2O)c1 | 0.601 µM (active) |
| Cc1noc(C)c1COc1ccccc1C(=O)NNC(=O)c1ccccc1F | inactive |
| CC(=O)Nc1ccc2nc(NC(=O)c3ccco3)sc2c1 | 2.39 µM (active) |
| O=C(Nc1c(Br)cc2c(c1Br)Cc1ccccc1-2)C(F)(F)F | inactive |
| Fc1ccc(Nc2nc3ccccc3n3cnnc23)c(F)c1 | inactive |
| Cc1ccc(S(=O)(=O)c2cc3ccccc3oc2=O)cc1 | inactive |
| c1ccc(-c2noc(-c3cccnc3)n2)cc1 | 3.01 µM (active) |
| Cc1nc(/N=C(\N)NC(=O)c2ccccc2)nc2ccccc12 | 3.79 µM (active) |
| Cc1ccc2[nH]c(=O)c3cc(C(=O)N(C)Cc4ccco4)sc3c2c1 | 12 µM (active) |
